# Assay outcomes deposited in PubChem BioAssay by National Center for Advancing Translational Sciences (NCATS).
# ALDH1A1 inh: blocks purified human ALDH1A1 activity | P00352 | Purified ALDH1A1, NADH fluorescence, propionaldehyde substrate | Potency, µM (doses to about 75.3 µM), actives largely listed as inhibitors | hit rate 7.3% among 220,000
# HPGD block: blocks human HPGD enzyme activity | P15428 | purified HPGD, NADH fluorescence kinetic, PGE2 substrate | Potency, µM, actives largely listed as inhibitors | hit rate 4.3% among 150,000 | AID 894
# Target sequence (P15428 whole entry, looked up): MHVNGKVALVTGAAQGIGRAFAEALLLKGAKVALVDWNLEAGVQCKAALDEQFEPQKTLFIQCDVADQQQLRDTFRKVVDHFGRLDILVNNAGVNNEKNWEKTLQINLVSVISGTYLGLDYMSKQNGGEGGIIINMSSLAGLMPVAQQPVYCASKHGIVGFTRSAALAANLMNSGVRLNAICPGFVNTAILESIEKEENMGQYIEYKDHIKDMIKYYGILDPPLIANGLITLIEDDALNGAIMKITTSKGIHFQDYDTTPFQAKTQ
#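 NADH formation kinetics: reaction with 30 uM PGE2 and 1 mM NAD+ (final), 20 nM enzyme, Tris-HCl pH 8 with Tween 20, after 15 min compound preincubation at room temperature. Fluorescence change, last versus first of five reads.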
# PNC assembly inh: perinucleolar compartment assembly inhibition | PC3M PTB-GFP, PNC prevalence imaging, 16 h; stronger effect = lower value | activity change (PNC), negative = inhibition, % at 10 µM | hit rate 3.1% among 140,000 | AID 2417;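 active = readout at or below -70, meaning at least 70% loss of cells showing the perinucleolar compartment, a nuclear body marking cancer cells; inconclusive = readout between -30 and a set limit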
#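 Compounds are pinned in duplicate onto adhered PC3M cells stably expressing GFP-tagged PTB and incubated 16 h at 37 C. Cells are then fixed, nuclei stained with Hoechst, and PNC-positive cells counted.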
# Numbers stand for hits; n = inactive; u = inconclusive; x = not tested or not shown; ! = not active in a repeat; [ ] = another dose, or the depositor's remark. In the library only some 11% were active in any assay of this set; here they are far more common. Unless noted, calls follow the shape of the dose curve; as a rule, active = well fitted inhibition curve with a large enough effect (not every such curve was filed as active); inconclusive = small, poorly fitted or top-dose-only effect, or another doubt; inactive = no such curve, though single readings can be large or run the other way.
SMILES,ALDH1A1 inh,HPGD block,PNC assembly inh
O=[N+]([O-])c1ccc(/C=C/c2ccc3cccc([N+](=O)[O-])c3n2)cc1,n,u,n
NNC(=S)Nc1c(Br)cc(F)cc1Br,n,x,x
CN=C1NN=C(c2cc(C)n(-c3ccc(Cl)cc3)c2C)CS1,8.9µM,x,x
OC[C@H]1O[C@H](n2cnc3c(NC4CCCC4)nc(Cl)nc32)[C@@H](O)[C@@H]1O,n,n,x
CC1=CC(C)=Nc2ccccc2N1,u,n,n
Nc1ncnc2nc(-c3ccc(C[P+](c4ccccc4)(c4ccccc4)c4ccccc4)cc3)[nH]c12,u,n,x
COc1ccc(CNc2nc(SCc3cc(=O)n4cc(Cl)ccc4n3)nc3ccccc23)cc1,n,x,u
O=C(COC(=O)c1cc[n+]([O-])cc1)Nc1ccccc1Sc1ccccc1,11.2µM,x,x
C=CCSc1nnc2nc3[nH]c4c(C)cccc4c3nn12,u,n,n
COCCn1nnnc1CN(CCc1ccccc1)Cc1cc2ccc(C)cc2[nH]c1=O,4.5µM,n,u
Cc1ccc(C)c(OCCOCCN2CC(C)OC(C)C2)c1C (centres undefined),15.8µM,n,u
COc1ccccc1NS(=O)(=O)c1cc(NC(=O)C(C)C)ccc1N1CCCCC1,9.5µM,x,x
Fc1ccc(-c2ccnc(=S)[nH]2)cc1,u,17.8µM,n
CCCC(C(=O)OCC)P(=O)(c1ccccc1)c1ccccc1 (centres undefined),n,n,n
O=[N+]([O-])c1ccc(Nc2nc(N/N=C/c3cccc(F)c3)nc(N3CCCC3)n2)cc1,u,n,n
Cc1cc(-c2n[nH]c(=S)n2/N=C/C=C/c2ccccc2)n[nH]1,n,15.8µM,n
COc1ccc2c(c1O)-c1ccccc1CCN(C)C2,n,x,x
c1ccc2c(c1)CCN(c1nc3cc4c(cc3s1)OCCO4)C2,n,x,n
CCCc1cc(=O)[nH]c(SCc2cccc(C)c2)n1,u,14µM,n
N#CC1=C(N)OC2=C(C(=O)CCC2)[C@]12C(=O)N(CC(N)=O)c1ccccc12,n,x,u
COc1cc2c(cc1NC(=O)C(C)NCc1ccccc1)oc1ccccc12 (centres undefined),n,u,n
COc1ccccc1OCCNc1cc(N2CCCCC2)ccc1[N+](=O)[O-],17.8µM,n,n
Cc1cc(-n2c(C)cc(C(=O)CSc3nnc4sc5ccccc5n34)c2C)no1,n,n,n
COCCCn1c(SCc2nnc(-c3ccc(OC)c(OC)c3)o2)nc2ccccc2c1=O,n,20µM,-100
COc1ccc(OC)c(-n2cnc3cc(C(=O)NCCCN4CCOCC4)ccc32)c1,n,25.1µM,n
SMILES,ALDH1A1 inh,HPGD block,PNC assembly inh
C[N+](C)(C)c1cc2c(nn1)Nc1ccccc1S2,n[13.5 µM],u,x
S=C(NCc1ccc(Cl)cc1)Nc1ccc(Cl)cc1Cl,n,n,n
CCOC(=O)CSc1cccc2cccnc12,u,u,n
COc1ccc(Cl)cc1NC(=O)c1ccccc1C,u,n,n
CCOC(=O)c1sc(NC(=O)COC(=O)C(CCSC)NC(C)=O)nc1C (centres undefined),u,n,n
COc1ccccc1CNC(=O)Nc1cccs1,u,22µM,n
Cn1c(-c2ccc(C=O)s2)nc2c3ccccc3c3ccccc3c21,n,u,n
O=C(CCCC(=O)N1CCN(c2ccc([N+](=O)[O-])cc2)CC1)c1ccccc1,28.2µM,n,n
O=C(Nc1ccc(Cc2ccncc2)cc1)C1CCC(N2C(=O)C3C4C=CC(C5CC45)C3C2=O)CC1 (centres undefined),u,n,n
O=C(/C=C/c1ccc(Br)cc1)c1ccc(NC2=NCCCS2)cc1,n,8.9µM,-93
O=C(NCc1ccc(Cl)cc1Cl)C1CCN(S(=O)(=O)c2ccc3c(c2)OCCCO3)CC1,u,n,n
O=C(CC1(O)C(=O)N(CCc2ccccc2)c2ccccc21)c1ccco1 (centres undefined),u,n,u
Cc1ccc(CNC(=O)CSc2nc3ccsc3c(=O)n2Cc2ccc(C(=O)O)cc2)cc1,n,x,x
O=C1NC2=C(C(=O)CCC2)C(c2ccc3ncccc3c2)N1 (centres undefined),n,n,n
Cc1ccc2[nH]c3c(c2c1)CN(C(=O)CN1CCN(c2ccccn2)CC1)CC3,10µM,n,n
Cc1c(C(=O)N2CCC(C)CC2)sc2ncnc(N3CCN(c4ccccc4)CC3)c12,u,n,n
Cc1onc(-c2c(Cl)cccc2Cl)c1C(=O)N1CCCc2ccccc21,n,n,n
CC(=O)Nc1ccc(S(=O)(=O)Nc2ccc(S(=O)(=O)N3CCCCCC3)cc2)cc1,4µM,n,n
O=C(N/C=C\c1ccccc1)NCc1ccc(Cl)cc1,u,n,n
O=C(CSc1nc(-c2ccccc2)cs1)NC(=O)NCc1ccco1,u,n,n
CCOC(=O)c1cc(C)sc1/N=C/C1=C(O)CCCC1=O,n,n,n
CCc1ccc(CNC(=O)CN2C(=O)COc3ccccc32)cc1,n,n,u
CCc1ccc(C(=O)COC(=O)c2cccs2)cc1,u,u,n
